# Key:
# [1] = target: T1, Ephrin type-A receptor 3 (Homo sapiens) (UniProt P29320); settings: at 10 µM
# T1 sequence (whole entry): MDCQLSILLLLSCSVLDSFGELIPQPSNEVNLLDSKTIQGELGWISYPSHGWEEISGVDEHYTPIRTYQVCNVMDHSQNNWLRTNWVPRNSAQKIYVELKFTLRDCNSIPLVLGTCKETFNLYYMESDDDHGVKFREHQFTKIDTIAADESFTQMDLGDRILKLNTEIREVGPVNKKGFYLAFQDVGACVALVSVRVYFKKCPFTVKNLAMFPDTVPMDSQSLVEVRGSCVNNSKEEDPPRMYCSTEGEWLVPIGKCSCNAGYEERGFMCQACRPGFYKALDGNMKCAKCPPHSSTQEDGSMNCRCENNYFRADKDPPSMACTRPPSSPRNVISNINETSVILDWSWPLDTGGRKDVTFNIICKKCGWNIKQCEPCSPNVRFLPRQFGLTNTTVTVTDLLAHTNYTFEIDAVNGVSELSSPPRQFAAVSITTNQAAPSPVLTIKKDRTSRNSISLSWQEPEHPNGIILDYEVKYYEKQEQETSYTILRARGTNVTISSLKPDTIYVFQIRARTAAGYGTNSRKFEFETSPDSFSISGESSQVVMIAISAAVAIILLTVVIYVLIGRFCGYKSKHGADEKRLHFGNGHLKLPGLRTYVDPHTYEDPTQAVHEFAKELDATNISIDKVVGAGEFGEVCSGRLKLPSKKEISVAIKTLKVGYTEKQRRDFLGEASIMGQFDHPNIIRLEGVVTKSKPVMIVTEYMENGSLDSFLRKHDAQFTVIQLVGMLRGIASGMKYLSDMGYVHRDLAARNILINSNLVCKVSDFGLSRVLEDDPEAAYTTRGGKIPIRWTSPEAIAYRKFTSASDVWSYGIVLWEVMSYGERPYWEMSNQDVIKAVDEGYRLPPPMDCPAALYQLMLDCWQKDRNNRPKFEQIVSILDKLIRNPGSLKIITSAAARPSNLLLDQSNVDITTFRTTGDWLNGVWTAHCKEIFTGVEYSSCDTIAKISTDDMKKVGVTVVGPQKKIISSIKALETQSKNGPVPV
# [2] = target: Ephrin type-A receptor 4 (Homo sapiens) (UniProt P54764); settings: at 1 µM
# Sequence of Ephrin type-A receptor 4 (Homo sapiens) (P54764 whole entry): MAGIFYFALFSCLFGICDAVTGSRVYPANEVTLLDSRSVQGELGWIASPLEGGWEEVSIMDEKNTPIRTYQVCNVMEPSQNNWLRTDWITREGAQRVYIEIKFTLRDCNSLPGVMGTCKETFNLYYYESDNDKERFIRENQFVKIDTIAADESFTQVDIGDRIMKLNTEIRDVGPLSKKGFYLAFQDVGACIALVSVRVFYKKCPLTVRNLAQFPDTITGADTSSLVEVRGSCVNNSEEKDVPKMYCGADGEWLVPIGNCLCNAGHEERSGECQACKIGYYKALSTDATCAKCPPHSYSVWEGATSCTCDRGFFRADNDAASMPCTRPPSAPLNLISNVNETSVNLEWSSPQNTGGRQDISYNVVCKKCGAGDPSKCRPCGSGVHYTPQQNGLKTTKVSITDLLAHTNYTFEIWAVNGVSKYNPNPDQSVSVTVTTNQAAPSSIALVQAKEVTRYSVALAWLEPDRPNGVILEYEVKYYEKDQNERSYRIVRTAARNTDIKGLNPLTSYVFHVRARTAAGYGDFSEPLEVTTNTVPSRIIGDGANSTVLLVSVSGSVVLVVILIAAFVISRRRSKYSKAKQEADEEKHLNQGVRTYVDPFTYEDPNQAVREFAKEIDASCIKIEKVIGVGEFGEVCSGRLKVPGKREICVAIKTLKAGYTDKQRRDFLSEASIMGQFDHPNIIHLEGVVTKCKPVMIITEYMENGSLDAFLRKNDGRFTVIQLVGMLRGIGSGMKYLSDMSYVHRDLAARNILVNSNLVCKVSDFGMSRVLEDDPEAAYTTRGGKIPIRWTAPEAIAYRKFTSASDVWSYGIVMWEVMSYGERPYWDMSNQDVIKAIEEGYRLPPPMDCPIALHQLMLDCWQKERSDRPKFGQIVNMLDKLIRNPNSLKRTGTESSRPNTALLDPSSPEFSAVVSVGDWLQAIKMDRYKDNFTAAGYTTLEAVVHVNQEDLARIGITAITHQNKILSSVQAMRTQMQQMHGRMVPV
# [3] = target: Ephrin type-A receptor 4 (Homo sapiens) (UniProt P54764); settings: at 10 µM
# [4] = target: Ephrin type-A receptor 5 (Homo sapiens) (UniProt P54756); settings: at 1 µM
# Sequence of Ephrin type-A receptor 5 (Homo sapiens) (P54756 whole entry): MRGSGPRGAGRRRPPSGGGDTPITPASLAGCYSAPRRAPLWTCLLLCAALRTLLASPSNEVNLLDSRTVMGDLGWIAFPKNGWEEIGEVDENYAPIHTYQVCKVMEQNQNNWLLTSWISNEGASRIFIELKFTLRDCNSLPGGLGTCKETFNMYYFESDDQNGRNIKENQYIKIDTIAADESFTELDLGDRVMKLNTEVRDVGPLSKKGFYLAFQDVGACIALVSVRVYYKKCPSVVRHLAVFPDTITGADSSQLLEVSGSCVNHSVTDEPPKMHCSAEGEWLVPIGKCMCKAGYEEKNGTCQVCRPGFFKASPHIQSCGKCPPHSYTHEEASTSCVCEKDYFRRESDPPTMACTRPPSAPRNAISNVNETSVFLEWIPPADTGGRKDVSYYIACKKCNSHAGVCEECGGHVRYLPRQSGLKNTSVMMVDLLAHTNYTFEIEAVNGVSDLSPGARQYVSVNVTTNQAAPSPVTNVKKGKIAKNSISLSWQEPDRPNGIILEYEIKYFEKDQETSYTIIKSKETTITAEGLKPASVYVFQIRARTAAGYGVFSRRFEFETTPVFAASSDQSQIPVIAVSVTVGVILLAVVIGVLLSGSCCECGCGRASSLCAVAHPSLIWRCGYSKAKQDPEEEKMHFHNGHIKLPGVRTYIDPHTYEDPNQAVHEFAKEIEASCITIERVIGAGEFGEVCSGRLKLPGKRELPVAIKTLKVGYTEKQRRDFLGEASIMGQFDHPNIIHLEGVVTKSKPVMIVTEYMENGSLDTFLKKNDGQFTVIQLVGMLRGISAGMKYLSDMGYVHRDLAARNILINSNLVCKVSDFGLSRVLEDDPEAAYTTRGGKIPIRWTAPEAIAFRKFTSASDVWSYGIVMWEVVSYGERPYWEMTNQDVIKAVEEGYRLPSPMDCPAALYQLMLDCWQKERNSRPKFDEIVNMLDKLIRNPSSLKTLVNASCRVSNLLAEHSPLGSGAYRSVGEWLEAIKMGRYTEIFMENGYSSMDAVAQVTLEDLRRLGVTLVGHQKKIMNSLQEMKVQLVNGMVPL
# [5] = target: Ephrin type-A receptor 5 (Homo sapiens) (UniProt P54756); settings: at 10 µM
# [6] = target: Ephrin type-A receptor 7 (Homo sapiens) (UniProt Q15375); settings: at 1 µM
# Sequence of Ephrin type-A receptor 7 (Homo sapiens) (Q15375 28-998 limits assumed): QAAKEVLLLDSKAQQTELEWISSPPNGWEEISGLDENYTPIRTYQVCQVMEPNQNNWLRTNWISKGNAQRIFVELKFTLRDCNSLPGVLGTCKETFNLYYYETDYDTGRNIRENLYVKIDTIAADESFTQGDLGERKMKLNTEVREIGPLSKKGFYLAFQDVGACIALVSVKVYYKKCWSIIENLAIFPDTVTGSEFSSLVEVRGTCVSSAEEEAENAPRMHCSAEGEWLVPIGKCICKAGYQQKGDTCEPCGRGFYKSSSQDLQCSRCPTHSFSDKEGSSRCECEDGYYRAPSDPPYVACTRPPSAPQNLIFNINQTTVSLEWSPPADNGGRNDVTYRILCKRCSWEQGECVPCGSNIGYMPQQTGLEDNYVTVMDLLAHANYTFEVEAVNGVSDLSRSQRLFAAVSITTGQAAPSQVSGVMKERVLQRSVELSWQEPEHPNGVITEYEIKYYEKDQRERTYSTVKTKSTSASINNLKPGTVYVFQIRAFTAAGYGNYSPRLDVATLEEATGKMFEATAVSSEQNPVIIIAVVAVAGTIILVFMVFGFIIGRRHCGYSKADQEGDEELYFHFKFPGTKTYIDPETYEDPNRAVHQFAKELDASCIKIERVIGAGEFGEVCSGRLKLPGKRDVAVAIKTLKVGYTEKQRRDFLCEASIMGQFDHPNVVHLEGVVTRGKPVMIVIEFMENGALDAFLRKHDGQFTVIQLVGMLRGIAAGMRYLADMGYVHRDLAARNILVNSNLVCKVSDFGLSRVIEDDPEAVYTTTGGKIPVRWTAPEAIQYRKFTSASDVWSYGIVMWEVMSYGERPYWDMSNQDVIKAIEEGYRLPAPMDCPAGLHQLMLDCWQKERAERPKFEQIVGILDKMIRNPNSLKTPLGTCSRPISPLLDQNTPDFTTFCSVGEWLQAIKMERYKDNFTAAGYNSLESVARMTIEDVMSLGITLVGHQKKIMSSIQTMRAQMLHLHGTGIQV
# [7] = target: Ephrin type-A receptor 7 (Homo sapiens) (UniProt Q15375); settings: at 10 µM
# [8] = target: T2, Ephrin type-A receptor 8 (Homo sapiens) (UniProt P29322); settings: at 1 µM
# T2 sequence (whole entry): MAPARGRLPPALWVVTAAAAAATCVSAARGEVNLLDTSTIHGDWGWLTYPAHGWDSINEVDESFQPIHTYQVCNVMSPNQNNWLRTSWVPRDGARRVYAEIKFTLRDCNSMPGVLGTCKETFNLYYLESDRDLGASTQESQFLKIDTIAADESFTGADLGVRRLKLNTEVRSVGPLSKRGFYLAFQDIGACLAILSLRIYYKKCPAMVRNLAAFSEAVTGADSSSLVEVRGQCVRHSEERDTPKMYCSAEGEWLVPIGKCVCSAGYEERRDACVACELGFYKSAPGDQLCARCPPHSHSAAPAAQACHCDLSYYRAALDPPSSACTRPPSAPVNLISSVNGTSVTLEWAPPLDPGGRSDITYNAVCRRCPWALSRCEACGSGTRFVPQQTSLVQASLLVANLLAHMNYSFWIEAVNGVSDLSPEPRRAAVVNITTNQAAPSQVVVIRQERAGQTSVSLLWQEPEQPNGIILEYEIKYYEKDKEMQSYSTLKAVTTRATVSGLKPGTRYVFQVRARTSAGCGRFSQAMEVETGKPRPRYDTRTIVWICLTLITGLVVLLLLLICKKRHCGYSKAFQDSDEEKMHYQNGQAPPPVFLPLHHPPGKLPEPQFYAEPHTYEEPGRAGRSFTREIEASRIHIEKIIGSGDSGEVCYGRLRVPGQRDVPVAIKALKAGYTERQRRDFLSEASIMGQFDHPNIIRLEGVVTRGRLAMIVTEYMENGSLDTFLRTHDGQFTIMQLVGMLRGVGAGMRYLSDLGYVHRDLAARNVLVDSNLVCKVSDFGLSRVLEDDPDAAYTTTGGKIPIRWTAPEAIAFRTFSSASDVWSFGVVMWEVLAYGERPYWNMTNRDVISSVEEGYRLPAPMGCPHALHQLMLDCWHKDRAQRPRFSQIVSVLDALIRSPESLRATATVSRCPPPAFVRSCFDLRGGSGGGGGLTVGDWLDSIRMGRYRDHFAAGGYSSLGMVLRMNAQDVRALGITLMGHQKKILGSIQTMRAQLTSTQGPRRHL
# [9] = target: T2, Ephrin type-A receptor 8 (Homo sapiens); settings: at 10 µM
# [10] = target: T3, Ephrin type-B receptor 1 (Homo sapiens) (UniProt P54762); settings: at 1 µM
# T3 sequence (whole entry): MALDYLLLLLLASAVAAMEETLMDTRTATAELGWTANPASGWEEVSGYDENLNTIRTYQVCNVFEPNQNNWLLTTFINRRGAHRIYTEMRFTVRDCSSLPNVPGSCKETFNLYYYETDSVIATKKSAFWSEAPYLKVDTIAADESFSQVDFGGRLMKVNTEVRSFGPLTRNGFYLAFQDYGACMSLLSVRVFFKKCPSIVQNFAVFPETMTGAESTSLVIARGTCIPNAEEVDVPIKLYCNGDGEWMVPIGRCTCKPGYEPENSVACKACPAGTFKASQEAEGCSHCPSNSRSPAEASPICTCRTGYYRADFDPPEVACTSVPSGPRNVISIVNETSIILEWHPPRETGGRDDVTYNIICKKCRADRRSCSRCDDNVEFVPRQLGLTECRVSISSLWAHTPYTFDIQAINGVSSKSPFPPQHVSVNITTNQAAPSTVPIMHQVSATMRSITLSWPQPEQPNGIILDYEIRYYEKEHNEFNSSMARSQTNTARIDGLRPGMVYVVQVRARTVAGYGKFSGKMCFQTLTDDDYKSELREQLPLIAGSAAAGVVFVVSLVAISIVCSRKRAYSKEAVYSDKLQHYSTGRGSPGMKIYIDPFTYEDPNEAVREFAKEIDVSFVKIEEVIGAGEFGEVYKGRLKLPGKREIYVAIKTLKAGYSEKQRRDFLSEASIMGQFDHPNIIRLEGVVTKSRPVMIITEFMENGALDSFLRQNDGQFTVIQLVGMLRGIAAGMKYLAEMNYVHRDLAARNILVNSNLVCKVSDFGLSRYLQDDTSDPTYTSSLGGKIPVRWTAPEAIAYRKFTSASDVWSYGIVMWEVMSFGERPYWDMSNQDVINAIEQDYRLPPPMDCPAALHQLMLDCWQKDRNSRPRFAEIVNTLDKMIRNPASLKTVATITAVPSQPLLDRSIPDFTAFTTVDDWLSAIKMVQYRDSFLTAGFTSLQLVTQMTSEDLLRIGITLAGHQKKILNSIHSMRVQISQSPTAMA
structure (smiles),measurement,setting,value
CO[C@H]1C[C@@H]2CC[C@@H](C)[C@@](O)(O2)C(=O)C(=O)N2CCCC[C@H]2C(=O)O[C@H]([C@H](C)C[C@@H]2CC[C@@H](O)[C@H](OC)C2)CC(=O)[C@H](C)/C=C(\C)[C@@H](O)[C@@H](OC)C(=O)[C@H](C)C[C@H](C)/C=C/C=C/C=C/1C,residual activity,[1],129%
same,residual activity,[2],104%
same,residual activity,[3],100%
same,residual activity,[4],112%
same,residual activity,[5],116%
same,residual activity,[6],100%
same,residual activity,[7],92%
same,residual activity,[8],96%
same,residual activity,[9],119%
same,residual activity,[10],101%
